For some assays here: Measured potencies and affinities stand elsewhere. Calls of active or inactive are those of the source.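 The calls were made as follows, unless noted: active = primary screen active and over 50% activation in each of two duplicate runs; inactive = the rest.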
Experiments:
[1] = tested on: TRPC4 beta (transient receptor potential cation channel C4), mouse; test: TRPC4 cation channel opening, retest – cell-based, Fluo4 calcium, HEK293 TRPC4beta/mu-opioid, duplicates, 10 µM, confirmation (AID 2426;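 active = fluorescence ratio normalized to control raised more than 50% in primary screen plus both repeat runs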;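 as to activation: percent rise of integrated ratio over buffer wells lacking compound which define 0%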); details: Fluo4 calcium fluorescence, at 10 µM; hits give high values
[2] = tested on: transient receptor potential cation channel C4 beta (TRPC4), mouse; test: TRPC4 cation channel opening, second retest – cell-based, second round, Fluo4, HEK293 TRPC4beta/mu-opioid, 1 µM, confirmation (AID 2461); details: Fluo4 calcium fluorescence, at 1 µM; hits give high values;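 as to activation: 0% = wells without test compound as baseline of integrated fluorescence ratio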
[3] = tested on: TRPC4 (transient receptor potential cation channel C4 beta), mouse; test: potentiation of DAMGO EC20 TRPC4 response – cell-based, second round, Fluo-4, HEK293 TRPC4beta/mu-opioid, 1 µM, confirmation (AID 2554;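 active = primary screen hit whose fluorescence ratio, in both repeats, exceeds the weak agonist control mean by 3 SD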); details: DAMGO EC20, Fluo-4 calcium flux, at 1 µM; hits give high values
[4] = tested on: TRPC4 beta (transient receptor potential cation channel C4), mouse; test: potentiation of DAMGO EC20 TRPC4 response – cell-based, Fluo-4, HEK293 TRPC4beta/mu-opioid, confirmation (AID 2555;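 active = primary screen hit whose calcium fluorescence ratio, in both repeats, exceeds the weak agonist control mean by 3 SD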); details: DAMGO EC20, Fluo-4 calcium flux, at 10 µM; hits give high values
[5] = molecular target: Short transient receptor potential channel 4 (Mus musculus) (UniProt Q9QUQ5); test: blockers of DAMGO-evoked TRPC4 calcium flux – cell-based, Fluo4, HEK293 TRPC4beta/mu-opioid, confirmation (AID 2636;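 active = calcium signal cut by more than 3 SD below the full-agonist control yet still positive, in both repeats and the earlier primary screen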); details: at 10 µM; hits give high values
[6] = molecular target: Short transient receptor potential channel 4 (Mus musculus) (UniProt Q9QUQ5); test: blockers of DAMGO-evoked TRPC4 calcium flux – cell-based, second round, Fluo4, HEK293 TRPC4beta/mu-opioid, 1 µM, confirmation (AID 2637;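 active = calcium signal ratio cut to more than 3 SD under the fully stimulated control mean yet still positive, in both repeats and the primary screen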); details: at 1 µM; hits give high values
[7] = molecular target: Short transient receptor potential channel 4 (Mus musculus) (UniProt Q9QUQ5); test: calcium entry via TRPC4 opening agents – cell-based, HEK293 TRPC4/mu-opioid, Fluo-4 calcium, dose response (AID 434937;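 active = primary screen activator hit with a dose response curve and TRPC4 channel activation at any tested dose; inactive = no activation, no dose response, or not a primary hit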)
[8] = molecular target: Short transient receptor potential channel 4 (Mus musculus) (UniProt Q9QUQ5); test: block of DAMGO-driven TRPC4 calcium entry – cell-based, HEK293 TRPC4/mu-opioid, Fluo-4 calcium, dose response (AID 434942;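 active = primary screen inhibitor hit that blocks the TRPC4 channel at some tested dose, yielding a dose curve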)
[9] = molecular target: Short transient receptor potential channel 6 (Mus musculus) (UniProt Q61143); test: TRPC6 blockade by TRPC4 inhibitor hits – cell-based, HEK293, membrane potential dye, duplicate, selectivity assay for TRPC4 inhibitor project, confirmation (AID 434948;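 active = active in primary screen and both duplicates, each dropping signal beyond three positive-control SD with fluorescence still positive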); details: HEK293 TRPC6, membrane potential dye fluorescence, at 10 µM, stimulated with maximal-effect acetylcholine; hits give high values
[10] = molecular target: Short transient receptor potential channel 6 (Mus musculus) (UniProt Q61143); test: TRPC6 opening by TRPC4 activator hits – cell-based, HEK293, membrane potential dye, duplicate, selectivity assay for TRPC4 activator project, confirmation (AID 434950;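 active = membrane potential signal rise above negative control mean plus 3 SD in both duplicates, also active in the earlier TRPC4 screen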;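 as to activation: 0% = buffer only wells and 100% = acetylcholine maximal-effect wells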); details: HEK293 TRPC6, membrane potential fluorescence, at 10 µM; activation: hits give high values; outcome: activation
[11] = molecular target: Short transient receptor potential channel 6 (Mus musculus) (UniProt Q61143); test: positive modulators of mouse TRPC6 channel – HEK293 cells, membrane potential dye, duplicate, selectivity assay for TRPC4 potentiator project, confirmation (AID 434952;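 active = compound raising the membrane signal above positive-control mean plus 3 SD in both repeats, and a primary screen hit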); details: HEK293 TRPC6, membrane potential dye fluorescence, at 10 µM, maximal acetylcholine added after compound; hits give high values
[12] = molecular target: Short transient receptor potential channel 4 (Mus musculus) (UniProt Q9QUQ5); test: calcium flux activators in TRPC4/5HT1a cells, counter-screen for TRPC4 activator project, cell-based, second counter screen, HEK293 TRPC4/5HT1a, Fluo-4 (AID 434977;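 active = calcium signal rise above buffer-control mean plus 5 SD in both duplicates, and also a hit in the primary screen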;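 as to activation: plate controls were assay buffer for no effect and maximal serotonin response for full effect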); details: Fluo-4 calcium flux, at 10 µM; hits give high values
[13] = serotonin-gated TRPC4 signal block – cell-based, second counter screen, HEK293 TRPC4/5HT1a, Fluo-4, counter-screen for TRPC4 inhibitor project, confirmation (AID 434978;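 active = primary screen active whose calcium signal fell more than 3 SD beyond the full-serotonin control mean in both duplicate plates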;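 also: serotonin given first at submaximal then at maximal dose after compound preincubation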); details: Fluo-4 calcium flux, at 10 µM, serotonin added to trigger calcium flux; hits give high values
[14] = tested on: TRPC4 (mouse), co-expressed with 5HT1a in HEK293; test: enhancement of serotonin-evoked TRPC4 response – cell-based, second counter screen, HEK293 TRPC4/5HT1a, Fluo-4, counter-screen for TRPC4 potentiator project, confirmation (AID 434979;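 active = signal rise over 3 SD above mean of control wells given weak agonist, in both repeats and first screen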); details: Fluo-4 calcium flux, at 10 µM, serotonin added at its EC20 dose; hits give high values
[15] = nonspecific calcium rise without TRPC4 – cell-based, HEK293 mu-opioid receptor line, counter-screen for TRPC4 activator project, confirmation (AID 449723;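 active = hit in primary screen, with calcium signal over 5 SD above buffer well mean in both duplicates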;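 also: counter screen cells carry the mu-opioid receptor alone and lack TRPC4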); details: HEK293 mu-opioid cells, Fluo-4 calcium fluorescence, at 10 µM; hits give high values
[16] = nonspecific potentiation of DAMGO calcium response – cell-based, HEK293 mu-opioid receptor line, counter-screen for TRPC4 allosteric potentiator project, confirmation (AID 449724;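 active = calcium signal rise more than 3 SD above the low-dose agonist control mean, in both duplicate plates and the primary screen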); details: HEK293 mu-opioid receptor cells, Fluo-4 calcium flux, at 10 µM, compound added before EC20 DAMGO stimulus; hits give high values
[17] = molecular target: Short transient receptor potential channel 4 (Mus musculus) (UniProt Q9QUQ5); test: potentiation of DAMGO-evoked TRPC4 calcium signal – cell-based, HEK293 TRPC4/mu-opioid, Fluo-4 calcium, EC20 DAMGO, dose response (AID 434941;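 active = earlier screen potentiator hit that boosts the TRPC4 ion channel at some dose, with a dose response; inactive = no potentiation, no dose response, or not a prior hit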;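 also: calcium entry triggered by an EC20 dose of DAMGO at the co-expressed mu-opioid receptor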)
[18] = nonspecific flux increase, KCNQ1-free cells – parental CHO cells, counter-screen for KCNQ1 potentiator project (AID 493006;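 active = duplicate-averaged activation above buffer control mean plus 5 SD of those controls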;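 also: fluorescence ratio of max minus min over baseline after K+ and Tl+ depolarization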); details: parental CHO-K1 cells, FluxOR thallium flux, at 10 µM; hits give high values
[19] = molecular target: Potassium voltage-gated channel subfamily KQT member 1 (Homo sapiens) (UniProt P51787); test: enhancement of KCNQ1 channel thallium flux – FluxOR thallium flux, CHO cells, duplicates, confirmation (AID 493007;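 active = potentiation averaged over duplicate wells exceeding buffer-only control mean by more than 3 SD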;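 also: 0% = buffer-only wells and 100% = R-L3 activator control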); details: KCNQ1 cell line, FluxOR thallium flux fluorescence, at 10 µM; hits give high values, % of reference activator effect, buffer zero
[20] = molecular target: Potassium voltage-gated channel subfamily KQT member 2 (Rattus norvegicus) (UniProt O88943); test: KCNQ2 thallium flux enhancement – KCNQ2-CHO-K1 cells, selectivity assay for KCNQ1 potentiator project (AID 493009;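 active = mean duplicate potentiation above the buffer control mean plus 5 SD of buffer wells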;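 also: assay conditions were tuned for KCNQ1 rather than KCNQ2 modulators; signal is max minus min fluorescence divided by baseline after thallium stimulus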); details: FluxOR thallium flux fluorescence, at 10 µM; hits give high values, scaled: buffer 0, activator control 100
Sequence of Potassium voltage-gated channel subfamily KQT member 2 (Rattus norvegicus) (O88943 whole entry, looked up): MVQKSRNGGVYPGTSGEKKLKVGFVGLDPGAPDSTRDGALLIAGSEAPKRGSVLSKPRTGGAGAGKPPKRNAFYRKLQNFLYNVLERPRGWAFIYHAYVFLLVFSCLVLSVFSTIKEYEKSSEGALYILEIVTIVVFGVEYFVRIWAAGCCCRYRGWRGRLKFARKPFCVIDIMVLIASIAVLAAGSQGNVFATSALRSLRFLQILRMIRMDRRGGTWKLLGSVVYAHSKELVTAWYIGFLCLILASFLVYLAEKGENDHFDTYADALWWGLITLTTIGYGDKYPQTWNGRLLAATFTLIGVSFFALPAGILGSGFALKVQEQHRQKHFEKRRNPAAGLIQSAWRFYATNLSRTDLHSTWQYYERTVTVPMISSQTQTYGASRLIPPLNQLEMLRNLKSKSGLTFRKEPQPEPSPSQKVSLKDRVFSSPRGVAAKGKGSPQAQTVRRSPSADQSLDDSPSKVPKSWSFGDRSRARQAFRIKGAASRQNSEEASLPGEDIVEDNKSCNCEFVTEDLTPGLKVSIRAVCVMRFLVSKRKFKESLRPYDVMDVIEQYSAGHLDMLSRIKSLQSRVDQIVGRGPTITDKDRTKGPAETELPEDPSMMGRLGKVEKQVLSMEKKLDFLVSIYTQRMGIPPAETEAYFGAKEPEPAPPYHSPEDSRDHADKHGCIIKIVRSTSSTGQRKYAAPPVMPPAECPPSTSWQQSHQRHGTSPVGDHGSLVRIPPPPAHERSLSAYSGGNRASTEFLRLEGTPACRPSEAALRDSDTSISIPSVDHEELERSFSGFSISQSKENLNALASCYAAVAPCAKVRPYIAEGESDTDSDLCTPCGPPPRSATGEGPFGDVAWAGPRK

Sequence of Short transient receptor potential channel 4 (Mus musculus) (Q9QUQ5 whole entry, looked up): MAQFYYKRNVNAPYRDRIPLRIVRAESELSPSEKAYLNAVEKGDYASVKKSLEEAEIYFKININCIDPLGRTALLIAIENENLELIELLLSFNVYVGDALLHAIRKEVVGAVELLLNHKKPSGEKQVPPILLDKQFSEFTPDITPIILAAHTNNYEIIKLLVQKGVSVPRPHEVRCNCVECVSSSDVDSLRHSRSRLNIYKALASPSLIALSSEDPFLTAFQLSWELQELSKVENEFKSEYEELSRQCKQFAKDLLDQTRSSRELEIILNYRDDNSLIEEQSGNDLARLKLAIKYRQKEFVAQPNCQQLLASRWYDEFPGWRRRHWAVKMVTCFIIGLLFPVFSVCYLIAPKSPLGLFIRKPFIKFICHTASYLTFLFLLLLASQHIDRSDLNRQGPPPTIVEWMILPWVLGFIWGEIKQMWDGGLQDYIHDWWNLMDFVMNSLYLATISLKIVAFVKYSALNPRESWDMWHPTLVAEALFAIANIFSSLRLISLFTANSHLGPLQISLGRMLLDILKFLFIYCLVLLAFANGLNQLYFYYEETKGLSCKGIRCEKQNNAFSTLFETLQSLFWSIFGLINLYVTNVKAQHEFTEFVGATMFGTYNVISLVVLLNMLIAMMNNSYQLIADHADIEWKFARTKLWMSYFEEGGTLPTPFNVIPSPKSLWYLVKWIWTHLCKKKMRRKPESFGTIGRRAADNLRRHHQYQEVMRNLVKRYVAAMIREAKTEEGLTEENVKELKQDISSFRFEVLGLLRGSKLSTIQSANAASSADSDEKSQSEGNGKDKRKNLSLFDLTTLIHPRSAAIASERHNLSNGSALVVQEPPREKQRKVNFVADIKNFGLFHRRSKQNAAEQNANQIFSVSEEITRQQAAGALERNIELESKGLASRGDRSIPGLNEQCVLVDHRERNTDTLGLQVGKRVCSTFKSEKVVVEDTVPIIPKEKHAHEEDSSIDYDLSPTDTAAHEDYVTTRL
Sequence of Short transient receptor potential channel 6 (Mus musculus) (Q61143 whole entry, looked up): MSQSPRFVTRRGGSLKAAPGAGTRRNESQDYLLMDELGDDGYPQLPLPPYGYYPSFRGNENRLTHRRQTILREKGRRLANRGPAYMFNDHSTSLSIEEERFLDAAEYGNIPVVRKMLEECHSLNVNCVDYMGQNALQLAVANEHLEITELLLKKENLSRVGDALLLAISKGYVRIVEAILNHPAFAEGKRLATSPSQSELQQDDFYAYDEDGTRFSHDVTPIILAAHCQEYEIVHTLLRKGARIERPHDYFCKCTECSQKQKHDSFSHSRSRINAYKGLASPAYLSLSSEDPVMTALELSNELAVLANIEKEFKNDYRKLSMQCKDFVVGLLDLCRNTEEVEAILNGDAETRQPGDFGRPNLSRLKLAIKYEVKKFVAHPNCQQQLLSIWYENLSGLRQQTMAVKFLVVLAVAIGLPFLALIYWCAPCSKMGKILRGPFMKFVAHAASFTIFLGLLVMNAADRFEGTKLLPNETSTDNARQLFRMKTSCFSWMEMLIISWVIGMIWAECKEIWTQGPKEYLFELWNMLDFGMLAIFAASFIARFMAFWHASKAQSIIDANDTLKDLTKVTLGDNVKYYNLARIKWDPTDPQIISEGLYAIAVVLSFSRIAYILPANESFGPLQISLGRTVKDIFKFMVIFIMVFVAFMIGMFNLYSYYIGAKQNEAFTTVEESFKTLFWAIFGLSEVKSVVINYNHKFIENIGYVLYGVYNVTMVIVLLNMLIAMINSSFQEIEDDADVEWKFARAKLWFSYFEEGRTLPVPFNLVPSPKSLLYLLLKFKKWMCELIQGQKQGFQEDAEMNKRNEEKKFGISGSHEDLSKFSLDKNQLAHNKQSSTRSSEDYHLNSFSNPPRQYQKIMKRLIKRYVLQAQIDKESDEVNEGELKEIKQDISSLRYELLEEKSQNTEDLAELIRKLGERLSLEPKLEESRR
Sequence of Potassium voltage-gated channel subfamily KQT member 1 (Homo sapiens) (P51787 whole entry, looked up): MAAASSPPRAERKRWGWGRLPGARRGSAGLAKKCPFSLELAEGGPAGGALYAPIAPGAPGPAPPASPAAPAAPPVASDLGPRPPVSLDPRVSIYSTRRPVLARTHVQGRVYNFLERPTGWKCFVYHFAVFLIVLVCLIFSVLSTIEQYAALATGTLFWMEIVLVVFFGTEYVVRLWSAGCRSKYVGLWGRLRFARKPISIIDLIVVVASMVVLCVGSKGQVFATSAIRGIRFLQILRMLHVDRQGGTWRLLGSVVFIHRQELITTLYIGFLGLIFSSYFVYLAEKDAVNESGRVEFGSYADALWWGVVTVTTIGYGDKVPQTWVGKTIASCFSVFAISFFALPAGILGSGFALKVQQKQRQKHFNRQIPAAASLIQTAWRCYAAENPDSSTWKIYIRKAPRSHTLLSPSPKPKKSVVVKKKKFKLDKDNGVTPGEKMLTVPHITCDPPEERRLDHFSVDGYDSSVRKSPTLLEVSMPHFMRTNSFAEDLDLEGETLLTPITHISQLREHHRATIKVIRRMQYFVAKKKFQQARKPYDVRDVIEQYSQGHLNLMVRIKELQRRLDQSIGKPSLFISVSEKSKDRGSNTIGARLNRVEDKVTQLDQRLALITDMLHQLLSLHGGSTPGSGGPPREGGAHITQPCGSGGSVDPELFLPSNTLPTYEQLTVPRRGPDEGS

Cc1ccc(Cl)cc1N1CCN(C(=O)c2cccc3c(=O)c(C)c(-c4ccccc4)oc23)CC1
inactive: outcome [1] | outcome [2] | outcome [3] | outcome [4] | outcome [5] | outcome [6] | outcome [7] | outcome [8] | outcome [9] | outcome [10] | outcome [11] | outcome [12] | outcome [13] | outcome [15] | outcome [16]
active: potentiation [14] 21.8%

O=C(O)CCNc1nc(-c2ccccc2)c2cc(Br)ccc2n1
active: potentiation [3] 11% | potentiation [14] 24.1%
inactive: outcome [1] | outcome [2] | outcome [4] | outcome [5] | outcome [6] | outcome [7] | outcome [8] | outcome [9] | outcome [10] | outcome [11] | outcome [12] | outcome [13] | outcome [15] | outcome [16]

CCSC1=N/C(=C\c2ccc(OC)cc2)C(=O)N1
inactive: outcome [1] | outcome [2] | outcome [3] | outcome [4] | outcome [5] | outcome [6] | outcome [7] | outcome [8] | outcome [9] | outcome [10] | outcome [11] | outcome [12] | outcome [13] | outcome [14] | outcome [15] | outcome [16]

CCCC1(c2ccccc2)NC(=O)N(CC(=O)c2[nH]c(C)c(C(=O)OCC)c2C)C1=O (configuration not stated)
inactive: outcome [1] | outcome [2] | outcome [3] | outcome [5] | outcome [6] | outcome [7] | outcome [8] | outcome [9] | outcome [10] | outcome [11] | outcome [12] | outcome [13] | outcome [15] | outcome [16]
active: potentiation [4] 18% | potentiation [14] 35.6%

CN(C)C(CNc1ccc(C(F)(F)F)cn1)c1ccccc1 (configuration not stated)
active: activation [1] 135% | activation [10] 32% | activation [12] 5.53%
inactive: outcome [2] | outcome [3] | outcome [4] | outcome [5] | outcome [6] | outcome [17] | outcome [8] | outcome [9] | outcome [11] | outcome [13] | outcome [14] | outcome [15] | outcome [16]

CSc1ccc(C(=O)NCC(c2ccco2)N(C)C)cc1[N+](=O)[O-] (configuration not stated)
active: activation [1] 341% | activation [2] 228% | activation [12] 45.6%
inactive: outcome [3] | outcome [4] | outcome [5] | outcome [6] | outcome [17] | outcome [8] | outcome [9] | outcome [10] | outcome [11] | outcome [13] | outcome [14] | outcome [15] | outcome [16]

Cc1cccc(Cc2c(C)nc3c(C(=O)NCc4ccco4)cnn3c2C)c1
active: potentiation [14] 58.9%
inactive: outcome [1] | outcome [2] | outcome [3] | outcome [4] | outcome [5] | outcome [6] | outcome [7] | outcome [8] | outcome [9] | outcome [10] | outcome [11] | outcome [12] | outcome [13] | outcome [15] | outcome [16]

Cc1cccc(/C=N/NC(=O)c2cc(Br)ccc2O)n1
active: potentiation [3] 24% | potentiation [4] 46% | potentiation [14] 100% | activation [18] 140% | potentiation [19] 48% | potentiation [20] 182%
inactive: outcome [1] | outcome [2] | outcome [5] | outcome [6] | outcome [7] | outcome [8] | outcome [9] | outcome [10] | outcome [11] | outcome [12] | outcome [13] | outcome [15] | outcome [16]

Cc1ccc(S(=O)(=O)N2CCC(N3CCN(C)CC3)CC2)cc1Cl
inactive: outcome [1] | outcome [2] | outcome [5] | outcome [6] | outcome [7] | outcome [8] | outcome [9] | outcome [10] | outcome [11] | outcome [12] | outcome [13] | outcome [15] | outcome [16]
active: potentiation [3] 12% | potentiation [4] 20% | potentiation [14] 34.5%

CCCCCCn1c(N2CCN(c3ccccc3)CC2)nc2c1c(=O)n(C)c(=O)n2C
inactive: outcome [1] | outcome [2] | outcome [5] | outcome [6] | outcome [7] | outcome [8] | outcome [9] | outcome [10] | outcome [11] | outcome [12] | outcome [13] | outcome [15] | outcome [16]
active: potentiation [3] 9% | potentiation [4] 117% | potentiation [14] 81%

O=C(Nc1cccc(Cl)c1)N1CCN(C/C=C/c2ccccc2)CC1
active: potentiation [14] 19.8%
inactive: outcome [1] | outcome [2] | outcome [3] | outcome [4] | outcome [5] | outcome [6] | outcome [7] | outcome [8] | outcome [9] | outcome [10] | outcome [11] | outcome [12] | outcome [13] | outcome [15] | outcome [16]

CCCCN(CC)CCNC(=O)c1cc2c(=O)n(C)c3ccccc3c2s1
active: potentiation [3] 31% | potentiation [4] 9% | potentiation [14] 8.16%
inactive: outcome [1] | outcome [2] | outcome [5] | outcome [6] | outcome [7] | outcome [8] | outcome [9] | outcome [10] | outcome [11] | outcome [12] | outcome [13] | outcome [15] | outcome [16]

Cc1cccc(Cn2c(N3CCN(c4ccccc4)CC3)nc3c2c(=O)n(C)c(=O)n3C)c1
active: potentiation [4] 71% | potentiation [14] 59.2%
inactive: outcome [1] | outcome [2] | outcome [3] | outcome [5] | outcome [6] | outcome [7] | outcome [8] | outcome [9] | outcome [10] | outcome [11] | outcome [12] | outcome [13] | outcome [15] | outcome [16]

CC1Cc2ccccc2N1C(=O)CSc1nc2c(c(=O)n(C)c(=O)n2C)n1Cc1ccc(F)cc1 (configuration not stated)
inactive: outcome [1] | outcome [2] | outcome [5] | outcome [6] | outcome [7] | outcome [8] | outcome [9] | outcome [10] | outcome [11] | outcome [12] | outcome [13] | outcome [15] | outcome [16]
active: potentiation [3] 36% | potentiation [4] 40% | potentiation [14] 67.1%

Reference: PubChem BioAssay
